{
  "source": "PubChem BioAssay (NCATS)",
  "note": "Results filed as inconclusive are left out. Values without a mark were called inactive. Activity calls are given as the source filed them. Calls follow the shape of the dose curve; as a rule, active = well fitted inhibition curve with a large enough effect; inconclusive = small, poorly fitted or top-dose-only effect; inactive = no such curve, though single readings can be large or run the other way. % is scaled to controls: 0 for no effect and ±100 for the full control effect; potency is read from the fitted curve at half-maximal effect. Also: nearly all actives have a fitted effect of over 60% in size.",
  "data": [
    {"target": "Cytochrome P450 2D6 (Homo sapiens) (UniProt P10635)", "sequence (P10635 whole entry, looked up)": "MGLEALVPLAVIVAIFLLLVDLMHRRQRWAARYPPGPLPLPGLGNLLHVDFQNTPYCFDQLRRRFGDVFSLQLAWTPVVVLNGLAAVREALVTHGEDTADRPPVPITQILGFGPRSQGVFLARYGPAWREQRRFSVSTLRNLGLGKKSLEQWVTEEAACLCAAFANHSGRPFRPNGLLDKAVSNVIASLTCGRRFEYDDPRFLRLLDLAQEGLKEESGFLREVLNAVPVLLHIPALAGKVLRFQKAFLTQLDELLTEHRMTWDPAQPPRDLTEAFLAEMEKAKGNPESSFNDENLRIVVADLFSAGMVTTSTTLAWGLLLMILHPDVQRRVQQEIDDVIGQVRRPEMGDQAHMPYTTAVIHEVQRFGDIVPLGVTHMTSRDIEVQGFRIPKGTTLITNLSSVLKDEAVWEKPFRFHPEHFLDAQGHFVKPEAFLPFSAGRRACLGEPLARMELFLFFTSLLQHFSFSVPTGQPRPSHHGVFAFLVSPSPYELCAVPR", "assay": "qHTS Assay for Inhibitors and Substrates of Cytochrome P450 2D6 (AID 891);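 as to activity change, negative = inhibition: luciferin methyl ether substrate demethylated by CYP2D6 with NADPH regeneration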", "settings": "recombinant CYP2D6, luciferin-ME EGE luminescence; series mostly up to 11.4 µM; activity change, negative = inhibition: at the top concentration", "in_short": "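Human CYP2D6 (5 nM) with 30 uM Luciferin-ME EGE (at Km) in 100 mM KPO4, compound preincubated 10 min, then NADPH regeneration system for 60 min at room temperature. Luciferin read by luminescence; normalized to 1.43 uM quinidine.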", "units": {"activity change, negative = inhibition": "%"}, "values": [
      {"smiles": "C=C/C1=C/Cc2ccccc2C(C[N+](=O)[O-])C(C(=O)OC)(C(=O)OC)C1", "note": "(stereo not given)", "activity change, negative = inhibition": -7.55},
      {"smiles": "CCN1C(C)=C(C(=O)OC)C(c2ccccc2)N2C(=O)[C@](O)(C(=O)OC)CC(C#N)=C12", "note": "(stereo not given in full)", "activity change, negative = inhibition": -4.68},
      {"smiles": "O=Cc1ccc(OC2C=CC(C#Cc3ccccc3)OC2CO)cc1", "note": "(stereo not given)", "activity change, negative = inhibition": -6.94},
      {"smiles": "COC(=O)NC(c1ccc2ccccc2c1)C(C(C)=O)C(=O)OC", "note": "(stereo not given)", "activity change, negative = inhibition": 6.05},
      {"smiles": "C/C=C/OC(=O)NC(c1cccc(C)c1)[C@@]1(C(=O)OCC)CCCC1=O", "note": "(stereo not given in full)", "activity change, negative = inhibition": -8.17},
      {"smiles": "COC1C(O)COC1/C=C/c1ccccc1", "note": "(stereo not given)", "activity change, negative = inhibition": 6.85},
      {"smiles": "CC(C)C(=O)NC(=O)C1CCCN1C(=O)/C=C/c1ccccc1", "note": "(stereo not given)", "activity change, negative = inhibition": -3.3},
      {"smiles": "C/C=C/C1Oc2ccc(OC)cc2N2C(=O)C(C)C(OCOC)C12", "note": "(stereo not given)", "activity change, negative = inhibition": 14.6},
      {"smiles": "COC(=O)C1=C(C)N(Cc2ccccc2)c2c(C(=O)OC)c(C(=O)OC)c(C(=O)OC)c(=O)n2C1c1ccccc1", "note": "(stereo not given)", "Potency": "inactive"},
      {"smiles": "COC(=O)NC(c1cccs1)C(C(C)=O)C(=O)OC", "note": "(stereo not given)", "activity change, negative = inhibition": -4.61},
      {"smiles": "CC1CCC2C(=O)N3C(CCC(C)[C@@H]3c3ccc(Br)cc3)C(=O)N2C1c1ccc(Br)cc1", "note": "(stereo not given in full)", "activity change, negative = inhibition": -4.22},
      {"smiles": "CC1Cc2c(COc3ccccc3)nc3c(c2CO1)CN(CCOc1ccccc1)CC3", "note": "(stereo not given)", "activity change, negative = inhibition": -9.46},
      {"smiles": "CCOC(=O)OCC1OC(c2ccccc2)C=CC1Oc1cccc(N(C)C)c1", "note": "(stereo not given)", "activity change, negative = inhibition": -11.9},
      {"smiles": "COC(=O)NC(c1ccccc1)C(C(=O)OC)C(=O)OC", "note": "(stereo not given)", "Potency": "7.9 nM (active)"},
      {"smiles": "COC(=O)C1=C(C)N(Cc2ccccc2)C2=C(C(C)=O)C[C@@](O)(C(=O)OC)C(=O)N2C1c1ccccc1", "note": "(stereo not given in full)", "Potency": "inactive"},
      {"smiles": "COCOc1cc(OC)ccc1C(=O)/C=C\\c1ccc2c(c1)OCO2", "Potency": "3980 nM (active)"},
      {"smiles": "COC(C1CCCCC1)C(C)C(OCc1cccc(Br)c1)C(C)CO", "note": "(stereo not given)", "activity change, negative = inhibition": 15},
      {"smiles": "O=Cc1ccc(OC2C=CC(c3ccccc3)OC2CO)cc1", "note": "(stereo not given)", "activity change, negative = inhibition": -10.2},
      {"smiles": "COC(=O)C/C=C/C(C)C(OCc1cccc(Br)c1)C(C)C(OC)C1CCCCC1", "note": "(stereo not given)", "activity change, negative = inhibition": 23.3},
      {"smiles": "C=CCc1cccc(C2NC(C(=O)O)CCC2C)c1", "note": "(stereo not given)", "activity change, negative = inhibition": -7.13},
      {"smiles": "OCC1OC(c2ccccc2)C=CC1Oc1ccc(C2CCCC2)cc1", "note": "(stereo not given)", "activity change, negative = inhibition": 1.23},
      {"smiles": "O=C1C=C[C@@H](O)[C@@H]2[C@H]3C(=O)N(c4ccc(F)cc4F)C(=O)[C@@H]3CC[C@@H]12", "activity change, negative = inhibition": -5.52}
    ]},
    {"target": "Cytochrome P450 2C19 (Homo sapiens) (UniProt P33261)", "sequence (P33261 whole entry, looked up)": "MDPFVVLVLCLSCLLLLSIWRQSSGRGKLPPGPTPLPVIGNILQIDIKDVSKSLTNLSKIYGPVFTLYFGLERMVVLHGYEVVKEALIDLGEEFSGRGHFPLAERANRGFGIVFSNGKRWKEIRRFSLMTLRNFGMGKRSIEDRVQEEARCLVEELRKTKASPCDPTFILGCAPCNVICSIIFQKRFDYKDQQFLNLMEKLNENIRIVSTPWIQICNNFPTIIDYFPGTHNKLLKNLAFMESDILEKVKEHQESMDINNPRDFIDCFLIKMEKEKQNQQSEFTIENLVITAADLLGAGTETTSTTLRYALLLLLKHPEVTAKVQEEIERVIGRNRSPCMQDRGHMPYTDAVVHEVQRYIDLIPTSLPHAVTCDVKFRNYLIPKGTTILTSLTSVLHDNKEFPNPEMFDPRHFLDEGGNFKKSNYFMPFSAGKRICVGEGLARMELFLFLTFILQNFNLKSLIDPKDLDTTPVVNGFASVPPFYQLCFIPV", "assay": "qHTS Assay for Inhibitors and Substrates of Cytochrome P450 2C19 (AID 899)", "settings": "recombinant CYP2C19, luciferin-H EGE luminescence; series mostly up to 11.4 µM; activity, negative = inhibition: at the top concentration", "in_short": "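Signal comes from luciferase acting on luciferin released by CYP2C19-mediated hydroxylation of Luciferin-H EGE, 10uM (KM). Assay mix: 5nM enzyme, 50mM KPO4; 60 min at 37C with NADPH regeneration. Data normalized against 57uM ketoconazole.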", "units": {"activity, negative = inhibition": "%"}, "values": [
      {"smiles": "COC(=O)C/C=C1\\c2ccccc2C(OC)C1C", "note": "(stereo not given)", "activity, negative = inhibition": 34.9},
      {"smiles": "CCOC(=O)OCC1C=C[C@H](c2cc(-c3ccccc3)ccc2O)C(c2ccc(C(C)=O)cc2)O1", "note": "(stereo not given in full)", "Potency": "3160 nM (active)"},
      {"smiles": "COC(=O)NC(c1cccc(C)c1)[C@@]1(C(=O)OC)CCCC1=O", "note": "(stereo not given in full)", "activity, negative = inhibition": -36.3},
      {"smiles": "C=CCc1cccc(C2C(C)CCC3C(=O)N4C(Cc5c([nH]c6ccccc56)C4c4cc(OC)c(OC)c(OC)c4)C(=O)N32)c1", "note": "(stereo not given)", "activity, negative = inhibition": 16.8},
      {"smiles": "CCN1C(C)=C(C(=O)OC)C(c2ccccc2)N2C(=O)[C@](O)(C(=O)OC)CC(C#N)=C12", "note": "(stereo not given in full)", "activity, negative = inhibition": -29.5},
      {"smiles": "COC(=O)C1C(C)OC(=O)NC1c1ccccc1", "note": "(stereo not given)", "activity, negative = inhibition": -16.9},
      {"smiles": "COC(=O)NC(c1ccc2ccccc2c1)C(C(C)=O)C(=O)OC", "note": "(stereo not given)", "Potency": "1260 nM (active)"},
      {"smiles": "C/C=C/OC(=O)NC(c1cccc(C)c1)[C@@]1(C(=O)OCC)CCCC1=O", "note": "(stereo not given in full)", "Potency": "1000 nM (active)"},
      {"smiles": "COC1C(O)COC1/C=C/c1ccccc1", "note": "(stereo not given)", "activity, negative = inhibition": 18.6},
      {"smiles": "CC(C)C(=O)NC(=O)C1CCCN1C(=O)/C=C/c1ccccc1", "note": "(stereo not given)", "activity, negative = inhibition": 66.6},
      {"smiles": "C/C=C/C1Oc2ccc(OC)cc2N2C(=O)C(C)C(OCOC)C12", "note": "(stereo not given)", "activity, negative = inhibition": -0.71},
      {"smiles": "COC(=O)NC(c1cccc(F)c1)[C@@]1(C(=O)OC)CCCC1=O", "note": "(stereo not given in full)", "activity, negative = inhibition": -14},
      {"smiles": "COC(=O)NC(CC(C)=O)c1ccc(Cl)cc1", "note": "(stereo not given)", "activity, negative = inhibition": -8.18},
      {"smiles": "COC(=O)C1=C(C)N(Cc2ccccc2)c2c(C(=O)OC)c(C(=O)OC)c(C(=O)OC)c(=O)n2C1c1ccccc1", "note": "(stereo not given)", "activity, negative = inhibition": 31.6},
      {"smiles": "COc1ccc(OC)c(C2OCCC=CC2C)c1", "note": "(stereo not given)", "activity, negative = inhibition": 51.6},
      {"smiles": "COC(=O)C1=C(C)N(Cc2ccccc2)C2=C(C(C)=O)C[C@@](O)(C(=O)OC)C(=O)N2C1c1ccccc1", "note": "(stereo not given in full)", "Potency": "inactive"},
      {"smiles": "COC(C1CCCCC1)C(C)C(OCc1cccc(Br)c1)C(C)CO", "note": "(stereo not given)", "Potency": "1580 nM (active)"},
      {"smiles": "O=Cc1ccc(OC2C=CC(c3ccccc3)OC2CO)cc1", "note": "(stereo not given)", "activity, negative = inhibition": -15.5},
      {"smiles": "C=CCc1cccc(C2NC(C(=O)O)CCC2C)c1", "note": "(stereo not given)", "activity, negative = inhibition": 60.1},
      {"smiles": "OCC1OC(c2ccccc2)C=CC1Oc1ccc(C2CCCC2)cc1", "note": "(stereo not given)", "activity, negative = inhibition": -12.5},
      {"smiles": "CC12C=C(/C=C/CCc3ccco3)C(C)(C1)C(CCc1ccco1)CC2=O", "note": "(stereo not given)", "activity, negative = inhibition": 102},
      {"smiles": "C=CCC1C=CC(OC(=O)OCC)C(COC(=O)OCC)O1", "note": "(stereo not given)", "Potency": "794 nM (active)"},
      {"smiles": "O=C1C=C[C@@H](O)[C@@H]2[C@H]3C(=O)N(c4ccc(F)cc4F)C(=O)[C@@H]3CC[C@@H]12", "activity, negative = inhibition": -43.8}
    ]}
  ]
}
